This passage reports activity change, negative = inhibition, Potency and activity, negative = inhibition results from PubChem BioAssay (NCATS).

Values joined by “and” are separate entries in the source; they are usually repeats but may differ in a detail not shown here. Equal values may be shown once. Records with an inconclusive call do not appear. More than one record can exist for a structure, and the calls need not agree. Active and inactive are the calls of the source. Unless noted, calls follow the shape of the dose curve; as a rule, active = well fitted curve in either direction with a large enough effect (not every such curve was filed as active); inconclusive = small, poorly fitted or top-dose-only effect, or another doubt; inactive = flat fitted curve, though single readings scatter. A value given as a limit tells only on which side of the number the result lay.

A short description of assay [1]: AP1 Signaling Pathway (AID 357). Also: % is scaled to controls: 0 for no effect and ±100 for the full control effect. The note with it: ME-180 AP-1-bla reporter, EGF-induced, beta-lactamase ratio, 5 h. Summed up:
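ME-180 cells with beta-lactamase reporter under AP-1 response element, stimulated with EC50 EGF; compounds tested in titration series, 5 h at 37 °C. CCF4 substrate added 2.5 h at room temperature; 460/530 nm emission ratio gave %activity and AC50.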

Assay [2] has as its target Cytochrome P450 1A2 (Homo sapiens) (UniProt P05177). In words: p450-cyp1a2 (AID 410; calls by dose curve; also: potency is read from the fitted curve at half-maximal effect;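 as to activity change, negative = inhibition: -100% = full effect of reference inhibitor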). The note with it: recombinant CYP1A2, luciferin-ME demethylation, luminescence; series mostly up to 25.6 µM. A digest of the protocol:
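20nM CYP1A2 with 100uM Luciferin-ME (at Km) in 100mM KPO4; compound preincubated 10 min, NADPH regeneration added, 60 min at room temperature. Luciferin quantified by luminescence after detection reagent; normalized to 57 uM furafylline.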

Assay [3] can be described thus: NFAT Signaling Pathway (AID 444).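 Also: carbachol stimulus at about its EC50 of 1 µM final; % is scaled to controls: 0 for no effect and ±100 for the full control effect.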 Particulars: Jurkat NFAT-bla M1, carbachol, beta-lactamase ratio, 5 h. Summed up: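 Read-out: CCF4 FRET ratio (460 nm/530 nm) after 1 h RT dye loading, used for %activity and AC50 from titration series. Cells: Jurkat NFAT-β-lactamase/M1 line, treated with compound plus 1 uM carbachol for 5 h, 37 °C.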
The nature of assay [4]: Stat Signaling Pathway (AID 446).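 Also: ME-180 cervical cancer cells given 40 pM IL-6 alongside compound; SIE-controlled beta-lactamase reporter measured as 460/530 nm FRET emission ratio; % is scaled to controls: 0 for no effect and ±100 for the full control effect.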 Particulars: ME-180 SIE beta-lactamase reporter, IL-6 stimulated, 5 h. A digest of the protocol:
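Screening format detects activators and inhibitors alike: ME-180 SIE-bla cells stimulated at 40 pM IL-6 for 5 hrs with compound, then dual-emission beta-lactamase read at 405 nm excitation.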

In assay [5] the target is Mitogen-activated protein kinase 10 (Mus musculus) (UniProt Q61831). In words: JNK3 AlphaScreen Assay (AID 530).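 Also: kinase came from lysate of stimulated human HepG2 cells; signal reports phosphorylation of biotinylated GST-cJun 1-79 at Ser73 with 10 µM ATP; % is scaled to controls: 0 for no effect and ±100 for the full control effect.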 The note with it: JNK3 lysate, c-Jun phosphorylation; series mostly up to 57.1 µM. Summed up: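 Compound titrations were preincubated 15 minutes at room temperature with substrate, antibody and pre-activated JNK3-containing HepG2 lysate. Reactions were started with 10 uM ATP and stopped with EDTA-containing bead buffer for AlphaScreen detection.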
In general terms: Bead proximity is the source of the signal in Alpha formats.

The target in assay [6] is Glucocorticoid receptor (Homo sapiens) (UniProt P04150). In words: GR-GFP Redistribution (AID 450;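 active = compounds whose dose series gives a full or clear partial fitted curve of increased nuclear translocation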; also: potency is read from the fitted curve at half-maximal effect). The note with it: U2OS GR-GFP nuclear translocation, laser cytometry, 2 h.
Glucocorticoid receptor (Homo sapiens), sequence (P04150 whole entry, looked up): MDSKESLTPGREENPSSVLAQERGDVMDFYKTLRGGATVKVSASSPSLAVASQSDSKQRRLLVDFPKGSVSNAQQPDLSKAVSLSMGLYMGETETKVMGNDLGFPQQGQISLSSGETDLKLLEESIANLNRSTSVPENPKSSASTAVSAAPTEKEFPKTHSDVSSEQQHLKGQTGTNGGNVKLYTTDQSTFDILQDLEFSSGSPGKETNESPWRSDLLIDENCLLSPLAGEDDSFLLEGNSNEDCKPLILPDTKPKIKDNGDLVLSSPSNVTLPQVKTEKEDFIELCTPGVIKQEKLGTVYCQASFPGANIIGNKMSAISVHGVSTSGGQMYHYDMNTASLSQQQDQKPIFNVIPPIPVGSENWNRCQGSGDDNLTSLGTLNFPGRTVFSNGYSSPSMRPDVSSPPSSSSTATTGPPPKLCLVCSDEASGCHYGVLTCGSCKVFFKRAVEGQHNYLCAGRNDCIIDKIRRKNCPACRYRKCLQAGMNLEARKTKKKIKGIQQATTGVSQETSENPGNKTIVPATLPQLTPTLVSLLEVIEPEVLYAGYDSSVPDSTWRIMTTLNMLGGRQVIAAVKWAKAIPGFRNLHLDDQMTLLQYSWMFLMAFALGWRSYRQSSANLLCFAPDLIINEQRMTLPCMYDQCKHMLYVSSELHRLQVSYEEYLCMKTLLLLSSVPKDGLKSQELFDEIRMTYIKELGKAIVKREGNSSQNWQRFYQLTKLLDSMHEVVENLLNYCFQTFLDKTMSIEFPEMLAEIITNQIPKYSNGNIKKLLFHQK
Assay [7] shares this target. Description: GR-EFC Redistribution (AID 451; calls by dose curve; also: potency is read from the fitted curve at half-maximal effect). Particulars: CHO-K1 GR-EFC translocation, beta-gal luminescence, 2 h. Summed up:
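Translocation of GR-ED fusion to nuclear EA restores b-gal, read by luminescence after 1 h room-temperature detection. Engineered CHO-K1 biosensor cells, 1,000/well, exposed 2 h at 37 C to titrations up to 46 uM final.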

Cytochrome P450 1A2 (Homo sapiens), sequence (P05177 whole entry, looked up): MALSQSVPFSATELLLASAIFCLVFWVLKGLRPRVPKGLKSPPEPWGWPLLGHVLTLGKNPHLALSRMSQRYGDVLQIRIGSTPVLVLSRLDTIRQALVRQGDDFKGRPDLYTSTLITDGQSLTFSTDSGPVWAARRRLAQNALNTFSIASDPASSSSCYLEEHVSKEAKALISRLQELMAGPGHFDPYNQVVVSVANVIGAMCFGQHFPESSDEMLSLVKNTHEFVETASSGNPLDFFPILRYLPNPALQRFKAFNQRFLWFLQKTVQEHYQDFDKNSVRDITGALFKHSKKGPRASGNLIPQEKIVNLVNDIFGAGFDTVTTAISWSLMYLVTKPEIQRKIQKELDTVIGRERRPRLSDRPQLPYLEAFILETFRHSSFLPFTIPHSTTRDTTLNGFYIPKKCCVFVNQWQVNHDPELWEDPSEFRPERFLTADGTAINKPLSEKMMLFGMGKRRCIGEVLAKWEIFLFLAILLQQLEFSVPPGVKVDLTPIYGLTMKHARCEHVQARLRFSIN

For the compound `CCn1cc(C(=O)O)c(=O)c2cnc(N3CCNCC3)nc21`, the activity change, negative = inhibition in assay [1] (at 17.2 µM (top of the series)) is 8.66% (inactive) and 0.464% (inactive); in assay [3] (at 17.2 µM (top of the series)), -4.81% (inactive). Besides, the Potency result in assay [2] and in assay [5] was “inactive” in each case. For the same compound, the activity, negative = inhibition in assay [4] (at 17.2 µM (top of the series)) was 3.23% (inactive) and 2.72% (inactive).
`c1ccc(CN(CC2=NCCN2)c2ccccc2)cc1`: the activity change, negative = inhibition in assay [1] (at 17.2 µM (top of the series)) is 6.18% (inactive) and 2.47% (inactive) and 4.31% (inactive). For the same compound, the Potency entry in assay [2] and in assay [5] was “inactive” each time. The activity, negative = inhibition in assay [4] (at 17.2 µM (top of the series)) was -2.58% (inactive) and 2.91% (inactive) and -16.4% (inactive).
For `Nc1ccc(S(=O)(=O)Nc2ccc(Cl)nn2)cc1`, the activity change, negative = inhibition in assay [1] (at 17.2 µM (top of the series)) was 7.06% (inactive); in assay [3] (at 17.2 µM (top of the series)), 9.43% (inactive). Moreover, the Potency result in assay [2] and in assay [5] was “inactive” throughout. The activity, negative = inhibition in assay [4] (at 17.2 µM (top of the series)) was -3.21% (inactive).
Take `CCN(CC)CCOC(=O)C1(C2CCCCC2)CCCCC1`: the activity change, negative = inhibition was 21% (inactive) in assay [1] (at 17.2 µM (top of the series)), 20.8% (inactive) in assay [1] (at 38 µM (top of the series)), -68.8% (active) in assay [3] (at 17.2 µM (top of the series)) and -63.7% (active) in assay [3] (at 38 µM (top of the series)). Besides, the activity, negative = inhibition in assay [4] (at 17.2 µM (top of the series)) is 0.488% (inactive) and 9.07% (inactive); in assay [4] (at 38 µM (top of the series)), -26% (inactive). Also, the Potency entry in assay [5] was “inactive”.
On to `NS(=O)(=O)c1cc2c(cc1Cl)NC(CSCc1ccccc1)=NS2(=O)=O`, for which the activity change, negative = inhibition in assay [1] (at 17.2 µM (top of the series)) was -6.04% (inactive) and -5.71% (inactive); in assay [3] (at 17.2 µM (top of the series)), -9.25% (inactive) and 1.09% (inactive). Further, the Potency result in assay [2] and in assay [5] was “inactive” in each case. For the same compound, the activity, negative = inhibition in assay [4] (at 17.2 µM (top of the series)) was -11% (inactive) and 0.218% (inactive). The Potency in assay [6] and in assay [7] was > 20.6 µM (inactive) in each case.
On to `C#CCN(C)Cc1ccccc1`, for which the activity change, negative = inhibition was -4.72% (inactive) and 6.12% (inactive) in assay [1] (at 17.2 µM (top of the series)); 1.9% (inactive) in assay [1] (at 38 µM (top of the series)); 4.68% (inactive) and -0.725% (inactive) in assay [3] (at 17.2 µM (top of the series)); 4.11% (inactive) in assay [3] (at 38 µM (top of the series)). For the same compound, the Potency result in assay [2] and in assay [5] was “inactive” throughout. Moreover, in assay [4] (at 17.2 µM (top of the series)), the activity, negative = inhibition is 8.61% (inactive) and -2.46% (inactive). For the same compound, the Potency was > 46 µM (inactive) and > 20.6 µM (inactive) in assay [6]; > 46 µM (inactive) and > 20.6 µM (inactive) in assay [7].
Turning to `Cc1cc(N)c2ccccc2[n+]1CCCCCCCCCC[n+]1c(C)cc(N)c2ccccc21`, the activity change, negative = inhibition in assay [1] (at 17.2 µM (top of the series)) is -20.8% (inactive); in assay [3] (at 38 µM (top of the series)), -78.7% (active). The Potency entry in assay [2] was “inactive and 10 µM (active) and 15.8 µM (active)”; in assay [6], > 46 µM (inactive) and > 20.6 µM (inactive); in assay [7] it was > 46 µM (inactive) and > 20.6 µM (inactive). Moreover, the activity, negative = inhibition in assay [4] (at 17.2 µM (top of the series)) is -1.05% (inactive); in assay [4] (at 38 µM (top of the series)) it was -10.8% (inactive). Further, the Potency result in assay [5] is “inactive”.
